Source: PubChem BioAssay (NCATS)
“And” between values parts separate entries of the source, which are not always exact repeats. Equal entries are not always repeated. Results filed as inconclusive are left out. The source made the active and inactive calls. Unless noted, calls follow the shape of the dose curve; as a rule, active = well fitted curve in the direction sought with a large enough effect; inconclusive = small, poorly fitted or top-dose-only effect, or another doubt; inactive = no such curve, though single readings can be large; an effect the other way counts as inactive or inconclusive.

What was measured:
[1] = Cell Viability - BJ (AID 421; calls by dose curve;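 also: potency is read from the fitted curve at half-maximal effect; cells exposed to compound for 40 hours at 37 °C before readout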); settings: BJ fibroblast viability, qHTS
In short: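 Cytotoxicity in human BJ foreskin fibroblasts is scored as loss of cellular ATP after a 40-hour exposure, measured by luciferase luminescence. Controls are DMSO and 100 uM tamoxifen.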

[2] = Cell Viability - MRC5 (AID 434; calls by dose curve;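 also: potency is read from the fitted curve at half-maximal effect; cells exposed to compound for 40 hours at 37 °C; potency reflects cytotoxicity seen as loss of intracellular ATP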); settings: MRC5 lung fibroblast viability, qHTS
In short: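 AC50 values come from Hill-equation fits of intracellular ATP loss, measured by CellTiter-Glo luminescence. Normal lung fibroblasts (MRC5) had 40 hr compound treatment at 37 C, normalized between DMSO and 100 uM tamoxifen.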

[3] = Cell Viability - SK-N-SH (AID 435; calls by dose curve;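 also: potency is read from the fitted curve at half-maximal effect; compound exposure lasted 40 h at 37 °C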); settings: SK-N-SH neuroblastoma cell viability qHTS
In short: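 Luminescent ATP signal served as the viability read-out after 40 hours of compound treatment of human neuroblastoma SK-N-SH cells. Concentration-response data, scaled between DMSO and 100 uM tamoxifen, gave AC50 values by standard Hill modeling.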

[4] = Cell Viability - NIH 3T3 (AID 541); settings: NIH 3T3 cell viability, qHTS; activity change, negative = cytotoxicity: at 92.2 µM (top of the series);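 also: plate controls were DMSO alone for no effect and tamoxifen positive control for full effect; nearly all actives have a fitted effect of over 25% in size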
In short: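 Intracellular ATP (CellTiter-Glo luminescence, 20 min at room temperature) measured after 40 hr compound exposure at 37 °C of 1000 NIH 3T3 mouse fibroblasts/well in complete medium; AC50 derived by Hill-equation modelling of qHTS concentration-response curves.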

[5] = Cell Viability - Mesenchymal (AID 546); settings: mesenchymal cells viability, qHTS; activity change, negative = cytotoxicity: at 91.7 µM (top of the series);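 also: cells exposed to compound for 40 hours before reading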
In short: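 CellTiter-Glo luminescence (intracellular ATP, 20 min room temperature) after 40 hr compound exposure at 37 °C of 1000 glomerulus-derived human kidney mesenchymal cells/well; AC50 values obtained by fitting qHTS concentration-response data to the Hill equation.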

[6] = Cellular Toxicity (caspase-3) BJ (AID 658); settings: BJ fibroblasts, luminescence, normalized: DMSO 0%, staurosporine 100%; series mostly up to 91.7 µM
In short: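 Caspase-Glo 3/7 luminescence, read 1 hr after reagent at room temperature, in normal BJ fibroblasts exposed 16 hours at 37 °C. AC50 values from Hill-equation concentration-response, scaled between DMSO basal and 10 uM staurosporine as 100%.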

[7] = Cellular Toxicity (caspase-3) MRC-5 (AID 659); settings: MRC-5 cells, luminescence, normalized: DMSO 0%, 10 µM staurosporine 100%; series mostly up to 91.7 µM
In short: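 Luminescent Caspase-Glo 3/7 read-out (1 h, room temperature) after a 16 h, 37 °C compound exposure of MRC-5 lung fibroblasts at 1500 cells/well. Concentration-response AC50 from Hill equation; 0% DMSO, 100% 10 uM staurosporine.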

[8] = Cellular Toxicity (caspase-3) Mesangial (AID 660); settings: mesangial cells, normalized: DMSO 0%, 100 µM tamoxifen 100%; series mostly up to 91.7 µM;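 also: combined caspase 3 and 7 activity read by Caspase-Glo luminescence; cells exposed to compound for 16 h before the caspase read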
In short: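 Caspase 3/7 activation measured by Caspase-Glo 3/7 luminescence (20 min, room temperature) following 16 h exposure of mesangial cells (1000/well); AC50 from Hill-equation fit, normalized to DMSO and 100 uM tamoxifen.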

[9] = Cellular Toxicity (caspase-3) Hek293 (AID 664); settings: HEK293 caspase-3 activation, DMSO = 0%, 100 µM tamoxifen = 100%; series mostly up to 92.2 µM;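 also: cells exposed to compound for 16 h at 37 °C before readout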
In short: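 Concentration-response qHTS: caspase 3/7 activation measured by luminescent aminoluciferin substrate cleavage after 16 h compound exposure of Hek 293 cells. AC50 from Hill equation, with DMSO as basal and 100 uM tamoxifen as 100%.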

[10] = Cellular Toxicity (caspase-3) Renal Proximal Tubule (AID 667); settings: renal proximal tubule cells, primary cells freshly taken from rat, solvent-only wells 0%, staurosporine 100%; series mostly up to 91.7 µM;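 also: cells exposed to compound for 16 hours at 37 °C before detection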
In short: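 AC50 derived by standard Hill fit of concentration-response data, normalized between DMSO basal and 10 uM staurosporine as 100% stimulation. Cells: primary rat kidney proximal tubule, 16 h treatment at 37 °C.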

[11] = MultiTox-Fluor Cytotoxicity Assay - LYMP1-003 - Live Cells (AID 962); settings: LYMP1-003 lymphoblastoid cells, MultiTox-Fluor live-cell protease fluorescence; series mostly up to 92.2 µM;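 also: 0% = DMSO only and full loss = 92 µM tetraoctylammonium bromide; cytotoxic hits lower the live-cell protease signal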
In short: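 Live-cell protease activity (GF-AFC substrate, 405/510 nm, 60 min at room temperature) after 16 h, 37 C compound exposure of human lymphoblastoid LYMP1-003 cells; concentration-response fitted to the Hill equation for AC50.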

[12] = qHTS Assay for Identification of Small Molecule Inducers of Hypoxia Response (AID 2120; active = well fitted curve in the direction sought with a large enough effect in the signal ratio, with a control signal flat, not every such curve was filed as active; the % refers to the signal ratio; also: 0% is about no effect); settings: hypoxia response reporter cells, beta-lactamase ratio readout; series mostly up to 104 µM
In short: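 Reporter induction read as the CCF4 blue/green (460nm/530nm) emission ratio after 2.5 h dye loading at room temperature. ME-180 HRE-beta-lactamase cells received titrated compounds for 17 h at 37 degrees Celsius; AC50 values derived.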

[13] = target: Thyroid hormone receptor beta (Homo sapiens) (UniProt P10828); test: qHTS assay for small molecule agonists of thyroid hormone receptor beta signaling (AID 588545; calls by dose curve); settings: TR-UAS-bla GripTite HEK 293, beta-lactamase ratio, agonist mode, 18 h, percent of T3 response, DMSO as zero; series mostly up to 76.7 µM
In short: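 Agonist-mode beta-lactamase reporter assay, HEK 293 cells, 2% charcoal/dextran FBS; cells plated 4 hrs, compound 18 hrs at 37 C, CCF4 2 hrs RT. Normalized to 10 nM T3 (100%) and DMSO (0%); Hill fit gives EC50, efficacy.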

[14] = qHTS assay for small molecule antagonists of retinoid X receptor alpha signaling (AID 588546; active = well fitted inhibition curve with a large enough effect in the signal ratio, with a control signal flat, not every such curve was filed as active; the % refers to the signal ratio;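 also: cells stimulated with 9-cis-retinoic acid as agonist; % is scaled to controls: 0 for no effect and ±100 for the full control effect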); settings: HEK293T RXRa-UAS-bla, beta-lactamase ratio, antagonist mode; measured here: W530 green channel, cytotoxicity proxy
In short: (§1)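 Beta-lactamase reporter inhibition, read as CCF4 fluorescence ratio (ex 405, em 460/530 nm) after 2 h at RT. HEK293T UAS-bla cells, 2500/well, were stimulated with 9-cis-RA at 500 or 100 nM final alongside test compound for 18 h at 37 C.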

[15] = target: Retinoic acid receptor RXR-alpha (Homo sapiens) (UniProt P19793); test: as above; settings: HEK293T RXRa-UAS-bla, beta-lactamase ratio, antagonist mode
In short: as §1

[16] = qHTS assay for environmental chemicals that activate the Aryl hydrocarbon Receptor (AhR) signaling pathway (AID 651777); settings: 1A2-DRE human hepatoma cells, luciferase, 24 h; activation: stronger effect = higher value; also: % of control where 0% means no effect; nearly all actives have a fitted effect of over 15% in size
In short: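 Human hepatoma 1A2-DRE cells, stably carrying a dioxin response element and CYP1A2 promoter driving luciferase, were exposed to compounds for 24 hr at 37 C and 5% CO2. Luciferase signal was then read after 30 min One-Glo at room temperature.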

[17] = target: Peroxisome proliferator-activated receptor alpha (Homo sapiens) (UniProt Q07869); test: qHTS assay for small molecule agonists of the peroxisome proliferator-activated receptor alpha (PPARalpha) signaling pathway (AID 651778); settings: PathHunter PPARalpha complementation, chemiluminescence, 6 h; max response: stronger effect = higher value; also: % of control where 0% means no effect
In short: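 Chemiluminescence from complemented enzyme reported PPARalpha activation in cells after 6 hr of compound treatment at 37 C. The detection reagent was incubated for 60 min at room temperature, and compounds were scored as agonists.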

[18] = qHTS assay for small molecule agonists of the antioxidant response element (ARE) signaling pathway measured by Nrf2-dependant transcriptional activity (AID 720636; active = well fitted curve in the direction sought with a large enough effect in the repeat runs; an effect the other way counts as inactive or inconclusive; also: % of control where 0% means no effect); settings: ARE-luc HepG2, Nrf2 luciferase reporter, 16 h; series mostly up to 92.4 µM
In short: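 ARE-luc HepG2 cells carrying an Nrf2-responsive luciferase reporter were plated in medium with 1% dialyzed FBS, left 6 hr at 37 C to attach, then exposed to compound for 16 hr. Luciferase luminescence was read after ONE-Glo addition.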

[19] = qHTS assay for small molecule agonists of the antioxidant response element (ARE) signaling pathway measured by Nrf2-dependant transcriptional activity - cell viability counter screen (AID 720653; active = well fitted curve in the direction sought with a large enough effect in the repeat runs; an effect the other way counts as inactive or inconclusive; also: % is scaled to controls: 0 for no effect and ±100 for the full control effect); settings: ARE-bla HepG2 viability, CellTiter-Glo ATP luminescence, 16 h; max response: stronger effect = lower value
In short: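 Cytotoxicity counter screen: intracellular ATP quantified by CellTiter-Glo luminescence in the same ARE-bla HepG2 plates, after 16 h compound exposure and a 2 h beta-lactamase substrate step.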

[20] = qHTS assay for cell viability of HEK293 cells (AID 743288); settings: ATP luminescence (CellTiter-Glo), 18 h; max response: stronger effect = lower value; also: % is scaled to controls: 0 for no effect and ±100 for the full control effect; nearly all actives have a fitted effect of over 50% in size
In short: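 Viable-cell counts were inferred from luciferase-based ATP content in HEK293 cells seeded at 2,000/well, pre-incubated ≥5 h, then dosed with DMSO-solubilised compounds for 18 h at 37 C.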

Sequence of Retinoic acid receptor RXR-alpha (Homo sapiens) (P19793 whole entry, looked up): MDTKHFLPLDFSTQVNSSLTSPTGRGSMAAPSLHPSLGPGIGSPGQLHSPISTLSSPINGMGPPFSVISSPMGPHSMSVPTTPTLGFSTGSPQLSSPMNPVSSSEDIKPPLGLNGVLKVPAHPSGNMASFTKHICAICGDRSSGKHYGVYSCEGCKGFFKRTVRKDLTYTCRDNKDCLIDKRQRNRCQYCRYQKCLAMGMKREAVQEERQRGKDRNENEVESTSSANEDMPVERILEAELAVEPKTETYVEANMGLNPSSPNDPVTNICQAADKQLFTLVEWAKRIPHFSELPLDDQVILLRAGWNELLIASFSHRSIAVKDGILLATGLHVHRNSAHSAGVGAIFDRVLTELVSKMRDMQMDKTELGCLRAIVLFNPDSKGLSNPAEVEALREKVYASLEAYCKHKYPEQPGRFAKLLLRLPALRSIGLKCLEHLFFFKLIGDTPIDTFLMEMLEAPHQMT
Sequence of Thyroid hormone receptor beta (Homo sapiens) (P10828 whole entry, looked up): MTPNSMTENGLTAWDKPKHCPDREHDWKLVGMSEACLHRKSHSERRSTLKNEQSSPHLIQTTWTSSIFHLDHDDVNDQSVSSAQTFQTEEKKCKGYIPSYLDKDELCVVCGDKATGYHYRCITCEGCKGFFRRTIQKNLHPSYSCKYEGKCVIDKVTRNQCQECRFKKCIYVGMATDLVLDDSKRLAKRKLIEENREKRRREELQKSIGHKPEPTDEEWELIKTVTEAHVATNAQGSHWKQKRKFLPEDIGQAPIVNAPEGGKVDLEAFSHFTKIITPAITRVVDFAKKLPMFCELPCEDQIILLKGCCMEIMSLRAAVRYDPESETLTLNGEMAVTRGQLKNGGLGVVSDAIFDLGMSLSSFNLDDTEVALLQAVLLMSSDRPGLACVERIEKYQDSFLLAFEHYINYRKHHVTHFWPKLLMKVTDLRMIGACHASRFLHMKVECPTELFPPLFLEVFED
Sequence of Peroxisome proliferator-activated receptor alpha (Homo sapiens) (Q07869 whole entry, looked up): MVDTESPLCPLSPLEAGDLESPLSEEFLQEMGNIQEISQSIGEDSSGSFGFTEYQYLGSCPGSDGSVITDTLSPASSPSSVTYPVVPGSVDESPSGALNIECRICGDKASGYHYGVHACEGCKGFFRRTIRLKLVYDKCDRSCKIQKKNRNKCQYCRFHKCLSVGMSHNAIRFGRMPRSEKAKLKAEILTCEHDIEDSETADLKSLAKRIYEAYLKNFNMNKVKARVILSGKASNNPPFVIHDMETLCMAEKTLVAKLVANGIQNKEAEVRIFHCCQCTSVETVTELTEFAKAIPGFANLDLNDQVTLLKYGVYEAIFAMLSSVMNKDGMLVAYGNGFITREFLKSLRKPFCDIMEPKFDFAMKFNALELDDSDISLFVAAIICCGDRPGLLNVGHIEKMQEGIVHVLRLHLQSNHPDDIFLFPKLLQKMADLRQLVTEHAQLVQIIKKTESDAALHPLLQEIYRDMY

CN(C)CCCCCCN(C)C
-0.59%: max response [14]
inactive: Potency [1] > 92 µM | Potency [2] > 92 µM | Potency [3] > 92 µM | Potency [4] | activity change, negative = cytotoxicity [5] 10.5% | outcome [6] | outcome [7] | outcome [8] | outcome [9] | outcome [10] | Potency [11] | outcome [12] | outcome [13] | max response [15] 23.1% | activation [16] 1.69% | max response [17] -5.54% | Potency [18] | max response [19] 1.08% | max response [20] -4.75%

CC(C)=CCCC(C)CCO (configuration not stated)
-7.35% and -8.91%: max response [14]
inactive: Potency [1] > 92 µM | Potency [2] > 92 µM | Potency [3] > 92 µM | Potency [4] | activity change, negative = cytotoxicity [5] 5.35% | outcome [6] | outcome [7] | outcome [8] | outcome [9] | outcome [10] | Potency [11] | outcome [12] | outcome [13] | max response [15] -7.24% and 2.51% | activation [16] -0.0827% and -0.667% | max response [17] -8.23% and 0.206% | Potency [18] | max response [19] -2.24% and -1.77% | max response [20] 0.805% and -8.34%

COCC(=O)O
10.5% and -3.07%: max response [14]
inactive: Potency [1] > 92 µM | Potency [2] > 92 µM | Potency [3] > 92 µM | Potency [4] | activity change, negative = cytotoxicity [5] 2.06% | outcome [6] | outcome [7] | outcome [8] | outcome [9] | outcome [10] | Potency [11] | outcome [12] | outcome [13] | max response [15] 8.65% and -6.69% | activation [16] -1.91% and 0.0528% | max response [17] -0.223% and -0.993% | Potency [18] | max response [19] 8.69% and 6.89% | max response [20] -1.06% and 2.91%

CCO[Si](CCCN)(OCC)OCC
inactive: Potency [1] > 92 µM | Potency [2] > 92 µM | Potency [3] > 92 µM | Potency [4] | activity change, negative = cytotoxicity [5] -8.88% | outcome [6] | outcome [7] | outcome [8] | outcome [9] | outcome [10] | Potency [11] | outcome [12] | max response [15] 16.1% and 0.599% | max response [17] -1.45% and -1.48% | Potency [18] | max response [19] -1.9% and -14% | max response [20] -4.38% and -9.06%
-0.81% and -5.53%: max response [14]

O=C(O)CCCCCCCCC(=O)O
inactive: outcome [13] | activation [16] -2.45% | max response [17] -0.446% | Potency [18] | max response [19] -1.89% | max response [20] -12.5%

CCCCCCCCO
inactive: Potency [1] > 92 µM | Potency [2] > 92 µM | Potency [3] > 92 µM | Potency [4] | activity change, negative = cytotoxicity [5] -3.19% | outcome [6] | outcome [7] | outcome [8] | outcome [9] | outcome [10] | Potency [11] | outcome [12] | outcome [13] | max response [15] 1.87% and 1.57% and -7.12% | activation [16] -0.529% and -1.53% and 2.03% | max response [17] 2.47% and -5.18% and -0.424% | Potency [18] | max response [19] -1.13% and 11.2% and -1.97% | max response [20] 3.94% and -5.81% and -6.7%
-5.18% and -18.2% and -19.2%: max response [14]

CCC(O)OC(O)CC (configuration not stated)
-6.87% and -7.76%: max response [14]
inactive: Potency [1] > 92 µM | Potency [2] > 92 µM | Potency [3] > 92 µM | Potency [4] | activity change, negative = cytotoxicity [5] 7.91% and -0.346% | outcome [6] | outcome [7] | outcome [8] | outcome [9] | outcome [10] | Potency [11] | outcome [12] | outcome [13] | max response [15] -3.68% and -1.43% | activation [16] 0.464% [middle of 4 runs] | max response [17] -0.587% [middle of 4 runs] | Potency [18] | max response [19] 1.91% [middle of 4 runs] | max response [20] -2.73% [middle of 4 runs]

c1ccc2c(c1)c1cccc3ccc4cccc2c4c31
-0.47% and 10%: max response [14]
inactive: Potency [1] > 92 µM | Potency [2] > 92 µM | Potency [3] > 92 µM | Potency [4] | activity change, negative = cytotoxicity [5] 2.17% | outcome [6] | outcome [7] | outcome [8] | outcome [9] | outcome [10] | Potency [11] | outcome [12] | max response [15] -6.5% and -1.07% | activation [16] 0.979% and 4.09% | max response [17] -2.3% and -3.04% | max response [19] -0.0817% and -5.96% | max response [20] 0.963% and -16.2%
